In PubChem BioAssay (NCI):
Compounds without any hit were thinned out: in the full panel of roughly 83,000, 20% have a hit.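 Growth was measured after 48 h exposure to one concentration of compound in 96-well plates. Values under 10 count as active.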 Unmarked numbers belong to inactive results. Activity calls are given as the source filed them.

Tested on: DU-145 prostate
Experiment: NCI-60 one-dose screen, 48 h (100 = growth as untreated, 0 = no growth, -100 = all killed)
Settings: 10 µM unless noted

Compound | growth
N#CC1=C(N)Oc2c(c(N)nn2-c2ccccc2)C1c1ccc(Cl)cc1Cl (stereo unspecified) | 105%
C=C(C)[C@@H]1CC[C@]2(C=O)CC[C@]3(C)[C@H](CC[C@@H]4[C@@]5(C)C/C(=C/c6cccnc6)C(=O)C(C)(C)[C@@H]5CC[C@]43C)[C@@H]12 | 92.1%
C=C(C)[C@@H]1CC[C@]2(C(=O)N3CCN(CC)CC3)CC[C@]3(C)[C@H](CC[C@@H]4[C@@](C)(CCC(=O)N5CCN(CC)CC5)[C@H](C(=C)C)CC[C@]43C)[C@@H]12 | 70.8%
CCN1CCN(C(=O)[C@]23CCC(C)(C)C[C@H]2C2=CC[C@@H]4[C@@]5(C)CC/C(=N/O)C(C)(C)[C@@H]5CC[C@@]4(C)[C@]2(C)CC3)CC1 | 86.4%
N#CC1=C(N)Oc2c(sc3c(F)cccc23)C1c1ccc(Cl)cc1 (stereo unspecified) | 41%
O=C1c2cccc3cccc(c23)C(=O)N1CC#Cc1ccc2c3c(cccc13)C(=O)N(CCN1CCNCC1)C2=O | 99.5%
C=C(C)[C@@H]1CC[C@]2(/C=N/Nc3ccncc3)CC[C@]3(C)[C@H](CC[C@@H]4[C@@]5(C)CCCNC(C)(C)[C@@H]5CC[C@]43C)[C@@H]12 | 95.7%
Cc1ccnc2c(OCc3ccccc3)cccc12 | 97.1%
C=CC(=O)N[C@H](Cc1ccc(-c2cc(Cl)cc(Cl)c2)cc1)[C@H](O)[C@@H](O)C(=O)O | 102%
C=COCCCCCCCCCCCCCCCCCC | 106%
COc1cc2ncnc(Nc3ccc(Oc4ccnc(C)c4)c(C)c3)c2cc1NC(=O)CC1CCSS1 (stereo unspecified) | -7.01% (active)
